Bioassay records as filed in PubChem.
NALP1 yeast inh: NALP1 inflammasome inhibitors in reconstituted yeast, colorimetric, S. cerevisiae, triplicate retest. S. cerevisiae NALP1/ASC/caspase-1 growth, X-gal OD620, 72 h. AID 2071, 2009. 0.61% of 280,000 active. inhibition, % at 10 µM; in the data active = inhibition mostly above about 24%, no sharp cut-off; inactive = mostly below about 32%
tim10-1 inh: growth inhibitors of tim10-1 mutant yeast, primary screen, luminescence, uHTS. 2.2% of 330,000 active. AID 463190, 2010. S. cerevisiae tim10-1 ts strain growth, BacTiter-Glo, 24 h. inhibition, % at 20 µM;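 active = inhibition of at least 40%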;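 also: mutant grown at 25 °C; 0% = DMSO wells with yeast and 100% = wells holding no yeast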
NLRP3 yeast inh: NALP3 inflammasome inhibitors in reconstituted yeast, primary screen, luminescence, uHTS. Yeast reconstituted NLRP3/ASC/caspase-1, beta-gal luminescence, 24 h. inhibition, % at 10 µM. 0.39% of 330,000 active. AID 2825, 2010;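 active = inhibition of 50% or more; inactive = inhibition below 50%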;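 also: plate controls were induced DMSO wells for no effect and uninduced yeast grown without galactose for full effect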
TIM10 inh: growth inhibitors of isogenic TIM10 control yeast, primary screen, counter-screen for tim10-1 yeast inhibitor project, luminescence, uHTS. S. cerevisiae TIM10 strain growth, BacTiter-Glo luminescence, 24 h. 1.4% of 330,000 active. inhibition, % at 10 µM;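 active = inhibition of 40% or more at the single tested concentration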;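 also: wild-type TIM10 isogenic control strain grown at permissive 25 °C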
tim23-1 inh: growth inhibitors of tim23-1 mutant yeast, primary screen, luminescence, uHTS; 1.3% of 330,000 active; inhibition, % at 20 µM; S. cerevisiae tim23-1 growth, BacTiter-Glo luminescence, 24 h;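 active = growth inhibition of the mutant yeast at or above 50%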;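 also: temperature-sensitive mutant grown at 25 °C; plate controls were DMSO-treated mutant yeast for no effect and medium wells lacking yeast for full effect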
tim23-1 confirm: tim23-1 mutant yeast growth inhibitors, confirmation, luminescence, single concentration. shares compounds with tim23-1 inh. S. cerevisiae tim23-1 growth, BacTiter-Glo luminescence, 24 h. inhibition, % at 20 µM. 83% of 4,400 active. AID 463218, 2010;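 active = inhibition above about 39% in either of two replicate wells at 20 µM, limit read from the data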;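 also: temperature-sensitive tim23-1 mutant grown at 25 °C; 0% = DMSO wells with yeast and 100% = medium wells without yeast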
* hit, by the source's call; . = not tested or not shown. Compounds with a hit are over-represented: about 4% of the library has one in this group of screens.

SMILES | NALP1 yeast inh | tim10-1 inh | NLRP3 yeast inh | TIM10 inh | tim23-1 inh | tim23-1 confirm
Cc1cc(C)cc(-n2cnc3cc(C(=O)O)ccc32)c1 | 6 | -3 | -1 | 10 | 9 | .
COc1cc(CC(=O)N(C)CC(=O)Nc2ccc(Cl)c(C(F)(F)F)c2)cc(OC)c1OC | 3 | -2 | 9 | 14 | 8 | .
Cc1[nH][nH]c(=O)c1C(c1ccc(-c2cccc(Cl)c2)o1)c1c(C)[nH][nH]c1=O | . | 3 | 15 | -19 | 78* | 62*
COC(=O)C1CCN(c2ccc(Cl)nn2)CC1 | 12 | 3 | 5 | 4 | 10 | .
O=C(O)C(c1ccccc1)N1C(=O)/C(=C/c2cccs2)SC1=S (centres undefined) | -9 | -12 | -5 | 6 | 16 | .
C/C(=C\c1ccc2c(c1)OCO2)C1Nc2cccc3cccc(c23)N1 | . | 31 | 5 | 22 | 52* | 47*
CC(C)(C)C(=O)Nc1cc(NC(=O)C(C)(C)C)cc(C(=O)Nc2c[nH]c(=O)[nH]c2=O)c1 | . | -7 | 20 | 9 | 14 | .
Oc1ccc(/C=N/N=C(c2ccccc2)c2ccccc2)c(O)c1O | 23 | . | . | . | . | .
CCN(CC)S(=O)(=O)c1ccc(OC)c(NC(=S)Nc2cccc(C)c2C)c1 | 34 | 33 | 11 | 7 | 27 | .
O=C(CCNC(=O)c1ccccc1Cl)Nc1nc(-c2ccc(F)cc2)cs1 | 23 | 13 | 11 | 15 | 32 | .
O=C(COc1c(Br)cc(Br)c2cccnc12)N1CCc2ccccc2C1 | 4 | 36 | 18 | 12 | 51* | 51*
O=[N+]([O-])c1cc(Br)c(Nc2ccccc2)c([N+](=O)[O-])c1 | 22 | 21 | -5 | 7 | 54* | -22
Brc1ccc(OCc2nc(-c3ccccn3)n[nH]2)cc1 | -4 | 19 | 42 | 6 | 52* | 53*
CC1CC(C)CN(C(=O)c2ccc3c(c2NCCO)C(=O)c2ccccc2C3=O)C1 (centres undefined) | -9 | 39 | 4 | 34 | 51* | 53*
Cc1ccc([N+](=O)[O-])cc1NC(=O)CNC1CCCCC1 | 5 | -3 | 19 | -5 | 4 | .
CN1CCN(C2Cc3cc(Cl)ccc3Sc3cc(F)ccc32)CC1 (centres undefined) | . | 15 | 35 | 32 | 10 | .
CCC(CC)C(=O)Nc1c(C(=O)N2CCN(c3ccccc3)CC2)oc2ccccc12 | 22 | 39 | 7 | 28 | 51* | 42*
CCSCCc1nnc(NC(=O)Nc2cccc(C(F)(F)F)c2)s1 | . | 18 | -29 | 33 | -16 | .
O=C(Nc1cc(Cl)ccn1)C1(c2ccccc2)CC1(Cl)Cl (centres undefined) | 18 | 32 | 19 | 17 | 55* | 65*
O=C(Oc1ccc([N+](=O)[O-])cc1)C1CC(=O)N(c2ccc3c(c2)OCCO3)C1 (centres undefined) | . | 7 | -20 | 6 | 15 | .
CC(C(Sc1ccccc1N)c1ccccc1)[N+](=O)[O-] (centres undefined) | . | 29 | 36 | 27 | 58* | 57*
CC(Nc1cc(=O)n(C)c(=O)n1C)c1ccccc1 (centres undefined) | 13 | 3 | -7 | 9 | 52* | 2
Cc1cccc(N=Nc2ccc(O)c3ncccc23)c1 | 15 | 18 | 27 | 17 | 60* | 56*
COC(=O)c1cccc(NC(=O)c2ccc(OC)c(Cl)c2)c1 | 0 | 11 | 26 | 15 | 57* | 48*
COc1cc2c(cc1OC)CN(C(=O)c1ccncc1)CC2 | 13 | 12 | -14 | -8 | 16 | .
C[C@H]1CN(S(=O)(=O)c2ccc3c(c2)OCCO3)CCN1S(=O)(=O)c1c(F)cccc1F | . | 21 | 3 | 22 | 51* | 31
c1ccc(-c2csc(Nc3ccccn3)n2)cc1 | 18 | 10 | 29 | 1 | 50* | 29
O=C(N=C1N=C2C=CC(Br)=CN2Cc2ccccc21)c1ccc([N+](=O)[O-])cc1[N+](=O)[O-] | 2 | 3 | 11 | 3 | 31 | .
Cc1cccc(S(=O)(=O)Nc2nc3ccccc3nc2OC(C)C)c1 | 12 | 28 | 18 | 39 | 53* | 49*
